Among the data in PubChem BioAssay (NCI) are growth inhibition values, retold here.

Test [1] in a line: NCI Yeast Anticancer Drug Screen. Data for the rad50 strain (AID 155).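 Note: 0% = growth of vehicle-only cultures of the same strain.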 The settings on record: S. cerevisiae rad50 strain growth inhibition, active compounds read high. The method in brief:
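Vehicle-treated cultures provide the reference for the growth inhibition reported for compound-exposed, repair-deficient yeast.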

Test [2] is described as follows: NCI Yeast Anticancer Drug Screen. Data for the mec2-1 strain (AID 157). The settings on record: S. cerevisiae mec2-1 strain, active compounds read high. The method in brief:
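Using mec2-1 yeast: add compound, measure growth, express inhibition versus vehicle-treated cultures.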

Test [3] in a line: NCI Yeast Anticancer Drug Screen. Data for the sgs1 mgt1 strain (AID 161).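 Note: 0% = growth of cultures given vehicle only.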 The settings on record: S. cerevisiae sgs1 mgt1 strain, active compounds read high. The method in brief:
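Percent growth inhibition was derived by comparing compound-exposed mutant yeast with vehicle-exposed cultures. The strain carries alterations in DNA damage repair.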

Test [4] in a line: NCI Yeast Anticancer Drug Screen. Data for the cln2 rad14 strain (AID 165).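 Note: 0% = growth equal to vehicle treated cultures.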 The settings on record: S. cerevisiae cln2 rad14 strain, active compounds read high. A digest of the protocol: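 Yeast strain cln2 rad14, bearing defects in cell cycle control and DNA repair, serves as the test system; values reflect growth inhibition compared with vehicle.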
Test [5] can be described thus: NCI Yeast Anticancer Drug Screen. Data for the bub3 strain (AID 167). The settings on record: S. cerevisiae bub3 mutant strain, active compounds read high. The method in brief:
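Mutant yeast screening strain plus compound; vehicle-treated cultures serve as the 0% inhibition reference.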

The nature of test [6]: NCI Yeast Anticancer Drug Screen. Data for the mlh1 rad18 strain (AID 175). The settings on record: S. cerevisiae mlh1 rad18 strain growth inhibition, active compounds read high. A digest of the protocol: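 Steps: expose repair-defective yeast to compound; measure growth; express inhibition against vehicle-treated controls.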
[7] abbreviates: at 5.0 µM (retest, dose inferred, filed as 0.5).
Setting [8] is: at 50.0 µM (retest, dose inferred, filed as 5.0).

Each structure is given as a SMILES string. Compounds without any hit were thinned out: in the full panel of roughly 79,000, 15% have a hit. Unmarked numbers belong to inactive results. Activity calls are given as the source filed them. Cut-off read from the data, not from the text of the source: active = growth inhibition above about 70%; inactive = the rest.

On to `CC1(C)CC(=O)C(C=NC(=S)c2ccccc2)=C(O)C1`, for which the growth inhibition in test [1] (setting [7]) is 21%; in test [1] (setting [8]) it was 27%; in test [1] (at 50.0 µM), -43.3%; in test [2] (setting [7]), 4%; in test [2] (setting [8]), 13%; in test [2] (at 50.0 µM), -54%. The growth inhibition was 6% in test [3] (setting [7]); 9% in test [3] (setting [8]); -37.1% in test [3] (at 50.0 µM); 11% in test [4] (setting [7]); 14% in test [4] (setting [8]); -0.6% in test [4] (at 50.0 µM). Moreover, the growth inhibition was 20% in test [5] (setting [7]); 32% in test [5] (setting [8]); -13.4% in test [5] (at 50.0 µM); 14% in test [6] (setting [7]); 27% in test [6] (setting [8]); 22.1% in test [6] (at 50.0 µM).

In the case of `Cc1ccc(C)c(NC(=O)/C(=N\NC(N)=S)C(C#N)c2ccccc2)c1` (stereo not given), the growth inhibition in test [1] (setting [7]) is 5%; in test [1] (setting [8]), 13%; in test [1] (at 50.0 µM) it was -14.3%; in test [2] (setting [7]) it was 6%; in test [2] (setting [8]), 6%; in test [2] (at 50.0 µM) it was 12.8%. The growth inhibition in test [3] (setting [7]) is 2%; in test [3] (setting [8]), 12%; in test [3] (at 50.0 µM), 15.6%; in test [4] (setting [7]) it was -1%; in test [4] (setting [8]) it was -4%; in test [4] (at 50.0 µM) it was 28%. Further, the growth inhibition in test [5] (setting [7]) was 10%; in test [5] (setting [8]), 2%; in test [5] (at 50.0 µM) it was 5.75%; in test [6] (setting [7]), 1%; in test [6] (setting [8]), 6%; in test [6] (at 50.0 µM), 69.2%.

As to `COc1ccc(C2=C(Cl)C(=O)N(c3ccc(OC)cc3)C(=O)C2(Cl)Cl)cc1`, the growth inhibition in test [1] (setting [7]) was 8%; in test [1] (setting [8]), 82% (active); in test [1] (at 50.0 µM), 85.6% (active); in test [2] (setting [7]), -10%; in test [2] (setting [8]), 87% (active); in test [2] (at 50.0 µM), 97.8% (active). Also, the growth inhibition in test [3] (setting [7]) was 9%; in test [3] (setting [8]), 88% (active); in test [3] (at 50.0 µM), 67.1%; in test [4] (setting [7]) it was -4%; in test [4] (setting [8]), 42%; in test [4] (at 50.0 µM), 56.8%. In addition, the growth inhibition in test [5] (setting [7]) was -8%; in test [5] (setting [8]), 84% (active); in test [5] (at 50.0 µM) it was 94.9% (active); in test [6] (setting [7]), 6%; in test [6] (setting [8]), 71% (active); in test [6] (at 50.0 µM), 95.8% (active).

In the case of `Fc1ccc(OCCC(Cn2ccnc2)c2ccc(Cl)cc2Cl)cc1` (stereo not given), the growth inhibition was 82% (active) in test [1] (setting [7]); 99% (active) in test [1] (setting [8]); 98.7% (active) in test [1] (at 50.0 µM); 56% in test [2] (setting [7]); 91% (active) in test [2] (setting [8]); 99.8% (active) in test [2] (at 50.0 µM). Besides, the growth inhibition in test [3] (setting [7]) was 71% (active); in test [3] (setting [8]), 96% (active); in test [3] (at 50.0 µM), 95.2% (active); in test [4] (setting [7]), 61%; in test [4] (setting [8]), 92% (active); in test [4] (at 50.0 µM) it was 94.7% (active). For the same molecule, the growth inhibition in test [5] (setting [7]) was 83% (active); in test [5] (setting [8]) it was 94% (active); in test [5] (at 50.0 µM), 99.2% (active); in test [6] (setting [7]), 55%; in test [6] (setting [8]), 99% (active); in test [6] (at 50.0 µM), 95.1% (active).

Turning to `COC(=O)C1(Cc2ccc3c(c2)CCC3)Cc2ccccc2C1O` (stereo not given), the growth inhibition was -3% in test [1] (setting [7]); 99% (active) in test [1] (setting [8]); 76.5% (active) in test [1] (at 50.0 µM); -40% in test [2] (setting [7]); 99% (active) in test [2] (setting [8]); 84.1% (active) in test [2] (at 50.0 µM). The growth inhibition in test [3] (setting [7]) is -44%; in test [3] (setting [8]), 99% (active); in test [3] (at 50.0 µM) it was 86.2% (active); in test [4] (setting [7]), 1%; in test [4] (setting [8]) it was 99% (active); in test [4] (at 50.0 µM), 89.8% (active). Further, the growth inhibition in test [5] (setting [7]) was -14%; in test [5] (setting [8]), 99% (active); in test [5] (at 50.0 µM) it was 89.6% (active); in test [6] (setting [7]) it was -21%; in test [6] (setting [8]), 99% (active); in test [6] (at 50.0 µM) it was 91% (active).

Regarding `C=C(CN(C)C)C(=O)c1ccccc1Cl`, the growth inhibition is -10% in test [1] (setting [7]); 90% (active) in test [1] (setting [8]); 90.8% (active) in test [1] (at 50.0 µM); -15% in test [2] (setting [7]); 80% (active) in test [2] (setting [8]); 92.7% (active) in test [2] (at 50.0 µM). For the same molecule, the growth inhibition was 15% in test [3] (setting [7]); 95% (active) in test [3] (setting [8]); 92.5% (active) in test [3] (at 50.0 µM); -10% in test [4] (setting [7]); 25% in test [4] (setting [8]); 7.9% in test [4] (at 50.0 µM). Also, the growth inhibition in test [5] (setting [7]) is -14%; in test [5] (setting [8]) it was 96% (active); in test [5] (at 50.0 µM) it was 70.6% (active); in test [6] (setting [7]), 46%; in test [6] (setting [8]) it was 98% (active); in test [6] (at 50.0 µM), 98.1% (active).

As for `CCCCCCCCCCC(C(=O)OCCCC)P(=O)(OCCCC)OCCCC` (stereo not given), the growth inhibition is 11% in test [1] (setting [7]); 95% (active) in test [1] (setting [8]); 36.4% in test [1] (at 50.0 µM); 9% in test [2] (setting [7]); 95% (active) in test [2] (setting [8]); 73.2% (active) in test [2] (at 50.0 µM). The growth inhibition in test [3] (setting [7]) is 8%; in test [3] (setting [8]), 86% (active); in test [3] (at 50.0 µM) it was 30.8%; in test [4] (setting [7]) it was 13%; in test [4] (setting [8]), 96% (active); in test [4] (at 50.0 µM), 81.2% (active). The growth inhibition in test [5] (setting [7]) was 4%; in test [5] (setting [8]), 95% (active); in test [5] (at 50.0 µM) it was 21.1%; in test [6] (setting [7]), 6%; in test [6] (setting [8]), 94% (active); in test [6] (at 50.0 µM), 59.3%.

As for `CC1=C(c2ccccc2)C(=O)OC1=O`, the growth inhibition in test [1] (setting [7]) was 5%; in test [1] (setting [8]), 11%; in test [1] (at 50.0 µM) it was 52.5%; in test [2] (setting [7]) it was 2%; in test [2] (setting [8]) it was 0%; in test [2] (at 50.0 µM) it was 2.7%. For the same molecule, the growth inhibition in test [3] (setting [7]) is 4%; in test [3] (setting [8]), 6%; in test [3] (at 50.0 µM) it was -4.65%; in test [4] (setting [7]) it was 0%; in test [4] (setting [8]), 3%; in test [4] (at 50.0 µM) it was -28.4%. Further, the growth inhibition is -2% in test [5] (setting [7]); 3% in test [5] (setting [8]); 3.7% in test [5] (at 50.0 µM); 13% in test [6] (setting [7]); 14% in test [6] (setting [8]); -10.4% in test [6] (at 50.0 µM).

Consider `CCC(CC)COC(=O)c1cccnc1`, for which the growth inhibition in test [1] (setting [7]) was 1%; in test [1] (setting [8]) it was 99% (active); in test [1] (at 50.0 µM), 97.7% (active); in test [2] (setting [7]), -19%; in test [2] (setting [8]), 99% (active); in test [2] (at 50.0 µM) it was 99.1% (active). Besides, the growth inhibition in test [3] (setting [7]) was 0%; in test [3] (setting [8]), 99% (active); in test [3] (at 50.0 µM), 98.2% (active); in test [4] (setting [7]) it was -4%; in test [4] (setting [8]), 99% (active); in test [4] (at 50.0 µM), 96.9% (active). In addition, the growth inhibition was -6% in test [5] (setting [7]); 98% (active) in test [5] (setting [8]); 97.8% (active) in test [5] (at 50.0 µM); 0% in test [6] (setting [7]); 98% (active) in test [6] (setting [8]); 97.5% (active) in test [6] (at 50.0 µM).

Take `CCCc1nc2ccccc2c(=O)n1/N=C/c1ccccc1O`: the growth inhibition in test [1] (setting [7]) was 4%; in test [1] (setting [8]) it was -5%; in test [1] (at 50.0 µM) it was 44.2%; in test [2] (setting [7]) it was -1%; in test [2] (setting [8]) it was -1%; in test [2] (at 50.0 µM), 47.9%. Also, the growth inhibition in test [3] (setting [7]) was 4%; in test [3] (setting [8]), -1%; in test [3] (at 50.0 µM), 72.4% (active); in test [4] (setting [7]) it was -4%; in test [4] (setting [8]) it was -2%; in test [4] (at 50.0 µM) it was 53.8%. For the same molecule, the growth inhibition in test [5] (setting [7]) was -2%; in test [5] (setting [8]) it was -2%; in test [5] (at 50.0 µM), 82.5% (active); in test [6] (setting [7]), -2%; in test [6] (setting [8]) it was 2%; in test [6] (at 50.0 µM), 71% (active).
